# The supplement of paper PMC6555819
# Legend:
# Assay in all cases: PBM binding z-score (relative to random genomic background probes); higher = stronger binding; sequences stand for … in GC…GCGATTGACAGCGTAGAATGAAGG
# [1] = system: FXR:RXRa (NR concentration 270 nM, RXRa partner concentration 90 nM)
# Outline: (§1)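 Scanned fluorescence from custom Agilent 4×180K protein-binding microarrays was regression-normalized. Binding z-scores use random background probes as reference. Ligand-free nuclear receptor dimers were incubated on the arrays for 1 h and detected with antibodies against each partner (one per run).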
# [2] = system: LXRa:RXRa (NR concentration 270 nM, RXRa partner concentration 90 nM)
# Outline: as §1
# [3] = system: LXRa homodimer (NR concentration 270 nM)
# Outline: as §1
# [4] = system: LXRb:RXRa (NR concentration 270 nM, RXRa partner concentration 90 nM)
# Outline: as §1
# [5] = system: LXRb homodimer (NR concentration 270 nM)
# Outline: as §1
# [6] = system: PPARa:RXRa (NR concentration 270 nM, RXRa partner concentration 90 nM)
# Outline: as §1
# [7] = system: PPARg:RXRa (NR concentration 180 nM, RXRa partner concentration 90 nM)
# Outline: as §1
# [8] = system: PPARg:RXRa 270nM:90nM, anti-RXR (NR concentration 270 nM, RXRa partner concentration 90 nM)
# Outline: as §1
# [9] = system: PPARg:RXRa 30nM:10nM, anti-RXR (NR concentration 30 nM, RXRa partner concentration 10 nM)
# Outline: as §1
# [10] = system: PPARg:RXRa 90nM:30nM, anti-RXR (NR concentration 90 nM, RXRa partner concentration 30 nM)
# Outline: as §1
Sequence,PBM binding z-score [1],PBM binding z-score [2],PBM binding z-score [3],PBM binding z-score [4],PBM binding z-score [5],PBM binding z-score [6],PBM binding z-score [7],PBM binding z-score [8],PBM binding z-score [9],PBM binding z-score [10]
CAAACTAGGTCACAGAGGTCAAAATCCGTGCGTA,7.3,6.21,6.61,6.41,2.18,6.58,10,7.86,6.44,7.9
CGAACTAGGTGAAGGACAGTGAATCTCCGCACGC,-0.222,-0.234,-0.52,-0.714,-1.01,2.1,3.52,3.2,0.549,2.14
CCGACTCGGGCAGAAAGGTTACCATACCATCCGG,0.546,0.698,-0.128,0.841,-0.536,1.97,1.41,2.44,0.663,1.76
TTACCTAGGTGAGCTGAGGTCGTTGATCCAACTC,0.355,0.722,-0.414,0.389,-0.985,1.68,0.522,1.09,0.135,0.445
CGAACTAGGTCAAGGACAGTGACTCTCCGCACGC,3.47,2.28,0.349,1.58,-0.267,4.79,7.35,6.66,3.92,6.28
ACTATTAGTTGAGACGAGGGTAACCGATAGGTTG,0.247,0.035,-0.0924,-0.182,0.187,-0.0411,0.515,0.0504,0.213,0.176
ATCTCTAGGTAAAAGTTCGGTGAATCCCGAGGAT,0.161,0.141,0.132,0.00747,0.757,2.68,5.39,6.18,4.88,6.61
CTGCCTAGGTCAGGGCCAGTATAGGAGGAACGTT,1.28,1.01,-0.475,0.634,-1.25,1.88,0.668,0.916,-0.35,0.272
CGAACGAGGGCATGACTTGATAGCAAATGCCGAT,0.404,0.369,-0.781,0.0827,-0.668,1.26,1.28,0.865,-0.352,0.26
ACAGACAGGTGAGTGAAGGTAACTCATCTGGACG,0.0966,-0.0411,-0.402,-0.512,-0.306,-0.155,0.684,0.0954,0.12,-0.143
TAGCCTAGGTCAAATCGGGCCAGTATACGCTATA,5.06,4.49,0.78,3.26,0.87,4.1,2.33,2.88,0.735,2.01
CGTCCAAGGTCAGAGAGGTTAGTGAATGCCGAGT,5.32,3.46,0.378,2.89,-0.248,4.18,2.47,2.56,0.275,1.48
GTACCAAGGTGAATACGTCGTTGATGAGTAGGCG,0.119,-0.0604,-0.411,-0.17,-0.867,0.781,0.854,0.362,0.117,0.456
ATATGTAGGTTAAGGGACATTCAGGTTGGTTCGC,0.93,1.06,0.514,0.945,0.703,3.79,6.5,6.51,4.44,6.65
ACTAATAGTTGACTTAGGGCAACCGATACGACGC,0.35,0.168,0.0838,-0.131,0.352,-0.132,0.962,0.054,0.137,0.153
AGAAGGAGGTTACCAAAGATCAGGGAAACGCTTG,0.978,5.85,0.0257,2.9,0.368,2.79,1.84,2.1,0.736,1.37
CCTGCTAGGGCATGGTCAGCTAATCTACAGTATG,-0.287,-0.381,-0.466,-0.695,-1.06,-0.338,0.0735,-0.381,-0.463,-0.375
TATATTAGTTGAAGGGCAACCGACGAGTCCGTTT,0.481,0.797,0.861,0.474,1.01,0.509,0.844,1.23,0.993,1.22
CCTAGCAGGCCAATCTGGGTCCCTCAAGGCTTGA,-0.114,-0.609,-0.704,-0.838,-1.11,-0.178,-0.823,-0.653,-1.08,-0.919
CCTATTAGTTGACCATAAGGGTAACCGAAGCTCG,0.709,0.386,0.682,0.604,0.958,0.678,0.317,0.671,0.348,0.358
CCTTACGGGTCACTGACAGGTTATACCATTTGGA,4.86,4.42,0.698,3.61,-0.46,5.07,4.22,4.39,1.45,3.05
TCAGACAGGTGAAGATAACTCAGGTACGCAGTCG,0.856,0.897,0.162,1.04,-0.112,1.39,1.09,2.31,3.92,2.92
TAGCCTAGGTCATTCAGGGGCCAGTAAAGAAAGC,4.75,4.05,0.681,3.17,0.778,3.73,1.61,2.56,0.576,1.76
